Test results published in a collection of fitness landscapes (doi:10.1126/science.1257360).
Over roughly 140,000 sequences, “enrichment ratio after two sorts for PhoP signalling” has its median near 0; the highest 2% begin near 11. The sample as a whole holds a higher share of the highest values than the screen did.

B1: PhoQ; a variant is named by its letters at X, in order, P23837 (parent)
chain: MKKLLRLFFPLSLRVRFLLATAAVVLVLSLAYGMVALIGYSVSFDKTTFRLLRGESNLFYTLAKWENNKLHVELPENIDKQSPTMTLIYDENGQLLWAQRDVPWLMKMIQPDWLKSNGFHEIEADVNDTSLLLSGDHSIQQQLQEVREDDDDAEMTHSVAVNVYPATSRMPKLTIVVVDTIPVELKSSYMVWSWFIYVLSANLLLVIPLLWVAAWWSLRPIEALAKEVRELEEHNRELLNPATTRELTSLVRNLNRLLKSERERYDKYRTTLTDLTHSLKTPLXXLQXXLRSLRSEKMSVSDAEPVMLEQISRISQQIGYYLHRASMRGGTLLSRELHPVAPLLDNLTSALNKVYQRKGVNISLDISPEISFVGEQNDFVEVMGNVLDNACKYCLEFVEISARQTDEHLYIVVEDDGPGIPLSKREVIFDRGQRVDTLRPGQGVGLAVAREITEQYEGKIVAGESMLGGARMEVIFGRQHSAPKDE

Variants of: B1
Assay: enrichment ratio after two sorts for PhoP signalling (ratio (wild type AVST 3.29)); higher = more functional
Details: with PhoP (E. coli)

| Variant | enrichment ratio |
| --- | --- |
| RRYY | ≤ 0.25 |
| YGSL | ≤ 0.25 |
| AGLA | 4.99 |
| TGLA | 27.5 |
| IPEP | ≤ 0.25 |
| AGLT | 7.3 |
| RGLA | ≤ 0.25 |
| RGLT | ≤ 0.25 |
| RYEP | ≤ 0.25 |
| ECEP | 15.1 |
| TGLT | 13.5 |
| NGLT | ≤ 0.25 |
| AGLS | 13.8 |
| NGLA | ≤ 0.25 |
| VHMY | ≤ 0.25 |
| LARA | ≤ 0.25 |
| WQQI | ≤ 0.25 |
| FPEF | ≤ 0.25 |
| IHDS | ≤ 0.25 |
| DVNT | ≤ 0.25 |
| CFLN | ≤ 0.25 |
| RGLS | ≤ 0.25 |
| WIWI | ≤ 0.25 |
| NGLN | ≤ 0.25 |

| Variant | enrichment ratio |
| --- | --- |
| EHHF | ≤ 0.25 |
| TGLN | 25.4 |
| EHHK | 14.4 |
| EHHE | ≤ 0.25 |
| TGLS | 14.9 |
| TGWI | 26.1 |
| NGLS | ≤ 0.25 |
| KSWI | ≤ 0.25 |
| FPGM | ≤ 0.25 |
| LGWH | ≤ 0.25 |
| GMYH | ≤ 0.25 |
| PFMM | ≤ 0.25 |
| RQLT | ≤ 0.25 |
| HMPW | ≤ 0.25 |
| GHLA | ≤ 0.25 |
| DNNV | ≤ 0.25 |
| TWFG | ≤ 0.25 |
| WQAF | ≤ 0.25 |
| YTAW | ≤ 0.25 |
| WIAW | ≤ 0.25 |
| KYAW | ≤ 0.25 |
| STAW | 13.1 |
| SQAW | ≤ 0.25 |
| SIAW | 16.5 |

| Variant | enrichment ratio |
| --- | --- |
| FGTC | ≤ 0.25 |
| RLLI | ≤ 0.25 |
| DHVP | ≤ 0.25 |
| KQSI | ≤ 0.25 |
| LTSI | ≤ 0.25 |
| YTSI | ≤ 0.25 |
| ITSI | ≤ 0.25 |
| TTSI | 17.1 |
| CTSI | 19.6 |
| PECL | ≤ 0.25 |
| DRWN | ≤ 0.25 |
| MFTT | ≤ 0.25 |
| TETT | 25.2 |
| MHTT | ≤ 0.25 |
| NETT | ≤ 0.25 |
| METT | 13 |
| QETT | ≤ 0.25 |
| DEMI | ≤ 0.25 |
| SQNC | ≤ 0.25 |
| EVAF | ≤ 0.25 |
| GNFR | ≤ 0.25 |
| PGNR | ≤ 0.25 |
| RASR | ≤ 0.25 |
| SEIA | 13.7 |

| Variant | enrichment ratio |
| --- | --- |
| SEIV | 18.7 |
| DDIA | ≤ 0.25 |
| SPIA | ≤ 0.25 |
| SEAV | 13.6 |
| SERC | ≤ 0.25 |
| SEIS | 8.01 |
| SEWV | 0.784 |
| STAV | 5.94 |
| MEIC | 11 |
| SEIC | 32.9 |
| SEAE | 5.82 |
| DHWR | ≤ 0.25 |
| MSEQ | ≤ 0.25 |
| LCAF | ≤ 0.25 |
| MMGP | ≤ 0.25 |
| YYDN | ≤ 0.25 |
| PLDS | ≤ 0.25 |
| NPKR | ≤ 0.25 |
| FGMH | ≤ 0.25 |
| SEIG | 13.1 |
| SEMW | ≤ 0.25 |
| SQIG | 9.99 |
| DDIY | ≤ 0.25 |
| SFFV | ≤ 0.25 |

| Variant | enrichment ratio |
| --- | --- |
| SEFV | 11.8 |
| SEIY | 21.5 |
| SEPV | ≤ 0.25 |
| SEMV | 23.8 |
| SEEV | 1.98 |
| SPIG | ≤ 0.25 |
| KYIY | ≤ 0.25 |
| KQPW | ≤ 0.25 |
| DFRP | ≤ 0.25 |
| WSND | ≤ 0.25 |
| AMAT | 3.36 |
| YYEG | ≤ 0.25 |
| ESCY | ≤ 0.25 |
| SRIC | ≤ 0.25 |
| LWNH | ≤ 0.25 |
| LGQL | ≤ 0.25 |
| QDGH | ≤ 0.25 |
| HECM | 24 |
| NQCM | ≤ 0.25 |
| KQCM | ≤ 0.25 |
| FQCM | 10.7 |
| EQCM | ≤ 0.25 |
| DWCM | ≤ 0.25 |
| HECK | ≤ 0.25 |

| Variant | enrichment ratio |
| --- | --- |
| SQCM | 19.2 |
| TQCM | 33.7 |
| SNCM | 11.2 |
| IQCM | ≤ 0.25 |
| HFCM | 1.37 |
| SQKE | ≤ 0.25 |
| PCCP | ≤ 0.25 |
| PFFR | ≤ 0.25 |
| LMAE | ≤ 0.25 |
| MLGA | ≤ 0.25 |
| SMKT | ≤ 0.25 |
| AWAS | ≤ 0.25 |
| IGQR | ≤ 0.25 |
| DAQH | ≤ 0.25 |
| STHG | ≤ 0.25 |
| MEHG | 11.9 |
| YYHG | ≤ 0.25 |
| QEHG | 11.2 |
| QPHG | ≤ 0.25 |
| MTHG | ≤ 0.25 |
| HDSR | ≤ 0.25 |
| DTEC | ≤ 0.25 |
| LQRA | ≤ 0.25 |
| AIQG | ≤ 0.25 |

| Variant | enrichment ratio |
| --- | --- |
| YGYF | ≤ 0.25 |
| GGAK | ≤ 0.25 |
| NGRQ | ≤ 0.25 |
| SNMN | 22.4 |
| SNNN | 16.8 |
| HEMN | ≤ 0.25 |
| SNVN | 13.3 |
| SNQN | ≤ 0.25 |
| SPVN | ≤ 0.25 |
| NQCL | ≤ 0.25 |
| SLNN | ≤ 0.25 |
| IQCL | ≤ 0.25 |
| SRNN | ≤ 0.25 |
| SNCL | 14.4 |
| SNPN | ≤ 0.25 |
| TFHC | ≤ 0.25 |
| NQTW | ≤ 0.25 |
| ARRF | ≤ 0.25 |
| VRLN | ≤ 0.25 |
| SQVY | 14.2 |
| SPVY | ≤ 0.25 |
| SQSL | 9.58 |
| SRSL | ≤ 0.25 |
| GQCL | 7.51 |

| Variant | enrichment ratio |
| --- | --- |
| SRCL | 6.4 |
| SQCL | 12.1 |
| NQVN | ≤ 0.25 |
| SQVN | 20.3 |
| SLVN | 1.02 |
| SLVY | ≤ 0.25 |
| SNSL | 16.8 |
| GRRN | ≤ 0.25 |
| QVFR | ≤ 0.25 |
| QFNA | ≤ 0.25 |
| FSTQ | ≤ 0.25 |
| NDYC | ≤ 0.25 |
| PTST | ≤ 0.25 |
| QIDF | ≤ 0.25 |
| NSVL | ≤ 0.25 |
| LHGW | ≤ 0.25 |
| NGIL | ≤ 0.25 |
| LHHH | ≤ 0.25 |
| ELYP | ≤ 0.25 |
| SNNL | 13.1 |
| MEVN | 17.3 |
| WNNL | ≤ 0.25 |
| LNSL | ≤ 0.25 |
| MNSL | 4.59 |

| Variant | enrichment ratio |
| --- | --- |
| SNEL | ≤ 0.25 |
| MKVN | ≤ 0.25 |
| QEVN | ≤ 0.25 |
| WRMN | ≤ 0.25 |
| TNSL | 12.2 |
| SNRL | ≤ 0.25 |
| WNMN | 12 |
| GPCQ | ≤ 0.25 |
| HTRL | ≤ 0.25 |
| WHQP | ≤ 0.25 |
| WEDV | ≤ 0.25 |
| HDYF | ≤ 0.25 |
| AHNC | ≤ 0.25 |
| WAWV | ≤ 0.25 |
| PHYI | ≤ 0.25 |
| WFSM | ≤ 0.25 |
| RGSM | ≤ 0.25 |
| CVSM | ≤ 0.25 |
| CFSM | 18.5 |
| TGSM | 23.5 |
| GGSM | 7.14 |
| KTCN | ≤ 0.25 |
| HRWF | ≤ 0.25 |
| DYHL | ≤ 0.25 |

| Variant | enrichment ratio |
| --- | --- |
| MILN | 17.5 |
| MICN | 31.9 |
| MFCN | ≤ 0.25 |
| MICI | 0.945 |
| MINL | ≤ 0.25 |
| MIWN | ≤ 0.25 |
| MIRW | ≤ 0.25 |
| SSFG | ≤ 0.25 |
| ACLL | 13.3 |
| ACWL | ≤ 0.25 |
| ACLK | 13.7 |
| ACLT | 11.7 |
| ACIV | 0.927 |
| ACVL | 5.91 |
| AILK | 2.69 |
| ACHK | ≤ 0.25 |
| ACLV | 16 |
| ACVT | 1.11 |
| ACNT | ≤ 0.25 |
| ACWI | ≤ 0.25 |
| FPKK | ≤ 0.25 |
| KLEK | ≤ 0.25 |
| STHN | ≤ 0.25 |
| CFKF | ≤ 0.25 |

| Variant | enrichment ratio |
| --- | --- |
| MMGD | ≤ 0.25 |
| TVTR | 2.26 |
| TRGD | ≤ 0.25 |
| QIWC | ≤ 0.25 |
| KYLR | ≤ 0.25 |
| TGGL | 3.52 |
| YWNM | ≤ 0.25 |
| YRPI | ≤ 0.25 |
| ACLA | 11.6 |
| KCCN | ≤ 0.25 |
| ACDS | 0.253 |
| ACLC | 12.2 |
| ACCN | 12.1 |
| AKCN | 5.46 |
| ACNS | ≤ 0.25 |
| ACIC | 9.45 |
| ACLI | 5.06 |
| ACLN | 13.6 |
| ACLS | 6.09 |
| ACYM | 0.253 |
| KVRT | ≤ 0.25 |
| AYPT | ≤ 0.25 |
| QIHR | ≤ 0.25 |
| QDCY | ≤ 0.25 |

| Variant | enrichment ratio |
| --- | --- |
| AARG | ≤ 0.25 |
| DLGS | ≤ 0.25 |
| VYSL | ≤ 0.25 |
| PPRP | ≤ 0.25 |
| PSLE | ≤ 0.25 |
| QMSW | ≤ 0.25 |
| ACNY | 0.855 |
| ACLY | 15.2 |
| ACGY | ≤ 0.25 |
| WFSN | ≤ 0.25 |
| ISKP | ≤ 0.25 |
| LFTC | ≤ 0.25 |
| AKVG | ≤ 0.25 |
| WIVC | ≤ 0.25 |
| AKVC | 15.3 |
| AIVG | 7.78 |
| KKVC | ≤ 0.25 |
| AIVC | 19.1 |
| VMGF | ≤ 0.25 |
| FSQV | ≤ 0.25 |
| KSMG | ≤ 0.25 |
| LCWG | ≤ 0.25 |
| TSMG | 13 |
| TSMS | 26.4 |

| Variant | enrichment ratio |
| --- | --- |
| TSWG | 16.6 |
| TSMD | 10.7 |
| KSQV | ≤ 0.25 |
| KSMS | ≤ 0.25 |
| TSQV | 12.2 |
| MMWG | ≤ 0.25 |
| FSMS | 1.68 |
| EDGN | ≤ 0.25 |
| WMLF | ≤ 0.25 |
| DHGA | ≤ 0.25 |
| GPST | ≤ 0.25 |
| FTYH | ≤ 0.25 |
| IRVV | ≤ 0.25 |
| DYPQ | ≤ 0.25 |
| EQAY | ≤ 0.25 |
| NSWL | 1.26 |
| WSSA | ≤ 0.25 |
| FRMR | ≤ 0.25 |
